Hits are enriched below; roughly 3.1% of the tested compounds scored in any of these assays.
TSHR antag: antagonists of human thyroid stimulating hormone receptor | hit rate 0.2% among 330,000 | P16473 | TSHR-expressing cells, TSH-stimulated cAMP HTRF, 2 h; hits give low values | activity change, negative = inhibition, % at 11.5 µM;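 active means activity change below a set negative limit, meaning inhibition stronger than a set level, cut at about -70% in these data; inconclusive means activity change between two set negative limits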; further: on the % scale 0 is the no-effect control and ±100 the full control effect
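Read-out is FRET at 665 nm (cryptate excitation 337 nm) from a cryptate-tagged anti-cAMP antibody, competed by cell cAMP against cAMP-d2. Compounds are tested on freshly harvested TSHR cells challenged with 4nM TSH (EC80) for 2 hours at 37 deg C.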
PLK1 PBD block: inhibitors of human PLK1 polo-box domain binding | Plk1 PBD binding of FITC phosphopeptide, fluorescence polarization | hit rate 2.8% among 360,000 | Potency, µM, inactives show max response, negative = inhibition, usual class: inhibitors | AID 720504; further: potency means the concentration at half of the fitted maximal effect; series mostly up to about 57 µM; on the % scale 0 is the no-effect control and ±100 the full control effect; nearly all actives have a fitted effect of over 65% in size
Target sequence (P53350 whole entry, looked up, the tested form may be a part): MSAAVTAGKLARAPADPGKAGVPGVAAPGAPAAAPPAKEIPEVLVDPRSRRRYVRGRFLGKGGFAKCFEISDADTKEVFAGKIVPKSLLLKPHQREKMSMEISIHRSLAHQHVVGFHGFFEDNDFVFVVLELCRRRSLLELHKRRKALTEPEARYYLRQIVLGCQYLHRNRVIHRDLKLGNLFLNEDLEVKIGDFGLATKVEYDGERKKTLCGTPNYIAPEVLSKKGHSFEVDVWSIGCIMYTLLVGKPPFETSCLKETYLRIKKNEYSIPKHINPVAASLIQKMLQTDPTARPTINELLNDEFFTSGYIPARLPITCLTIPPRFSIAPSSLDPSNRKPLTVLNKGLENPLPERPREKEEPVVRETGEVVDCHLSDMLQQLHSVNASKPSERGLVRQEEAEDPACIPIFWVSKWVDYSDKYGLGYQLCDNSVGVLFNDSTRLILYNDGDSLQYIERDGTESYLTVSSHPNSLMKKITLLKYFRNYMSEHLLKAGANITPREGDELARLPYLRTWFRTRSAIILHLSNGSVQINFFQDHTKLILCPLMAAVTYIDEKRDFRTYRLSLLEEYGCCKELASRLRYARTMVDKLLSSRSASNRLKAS
Vif-A3G inh: blocks the Vif interaction with human APOBEC3G. Q9HC16. HeLa A3G-eYFP + Vif (tagged APOBEC3G with the HIV-1 protein that degrades it), YFP fluorescence, overnight. Potency, µM (highest dose often 46.1 µM), for the others: at the highest dose activity, negative = active, most hits filed as inhibitors. hit rate 0.076% among 410,000. AID 602310; further: potency means the concentration at half of the fitted maximal effect; on the % scale 0 is the no-effect control and ±100 the full control effect; nearly all actives have a fitted effect of over 60% in size
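Read-out is eYFP fluorescence (Ex 488/Em 500-530) from Vif-expressing HeLa A3G-eYFP cells; more signal means A3G escaped Vif-mediated degradation. Cells plated overnight, compound pinned in, incubated overnight at 37 deg C.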
Vif-A3F inh: blocks the Vif interaction with APOBEC3F | hit rate 0.2% among 390,000 | AID 602313 | Potency, µM (top dose mostly 46.1 µM), for inactives: top-dose activity, negative = active | HeLa A3F-eYFP + Vif (tagged APOBEC3F with the HIV-1 protein that degrades it), YFP fluorescence increase; further: potency means the concentration at half of the fitted maximal effect; % of control where 0% means no effect; nearly all actives have a fitted effect of over 65% in size
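HeLa cells stably expressing Vif plus C-terminally eYFP-tagged A3F were seeded, incubated overnight at 37 deg C, dosed with compound, incubated overnight again at 37 deg C. Yellow fluorescence (Ex 488/Em 500-530) reported blocked Vif-mediated A3F-eYFP degradation.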
VDR inhibitor: inhibitors of human vitamin D receptor; P11473; VDR-SRC2-3 peptide fluorescence polarization, 2 h; Potency, µM, for inactives: max response, negative = inhibition, actives largely listed as inhibitors; hit rate 0.93% among 400,000; AID 504847; further: potency means the concentration at half of the fitted maximal effect; on the % scale 0 is the no-effect control and ±100 the full control effect
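Signal is fluorescence polarization, reporting how far test compounds block the interaction of VDR with the SRC2-3 coregulator peptide after a 2 h room-temperature incubation.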
* hit, by the source's call; ? = inconclusive; / = no result given. Unless noted, the call rests on the fitted dose curve; in most records, active means well fitted curve in the direction sought with a large enough effect; inconclusive means small, poorly fitted or top-dose-only effect, or another doubt; inactive means no such curve, though single readings can be large; an effect the other way counts as inactive or inconclusive.

SMILES	TSHR antag	PLK1 PBD block	Vif-A3G inh	Vif-A3F inh	VDR inhibitor
COc1ccc(CC(=O)Nc2cc(Cl)ccc2C(=O)O)cc1	-9	-1%	-1%	3%	-7%
Cc1ccc(S(=O)(=O)c2nnn3c2nc(Nc2ccc(C(C)C)cc2)c2sccc23)cc1C	/	/	1%	2%	0%
CN(C1CCCCC1)S(=O)(=O)c1cccc(C#N)c1	12	24µM*	-1%	1%	-6%
COC(=O)c1sccc1NC(=O)CN(C)NS(=O)(=O)c1ccc([N+](=O)[O-])cc1	7	24µM*	-5%	-4%	-27%
O=c1c(-c2cc(O)c(O)c(O)c2)coc2cc(O)c(O)c(O)c12	/	/	/	/	14µM*
COc1cccc(/C=C/C(=O)Nc2cccc(C(C)=O)c2)c1OC	-9	2%	1%	-6%	-11%
N#Cc1cc2c([nH]c1=S)CCCCCC2	7	27µM*	-7%	-10%	-7%
O=C(/C=C/c1ccccc1)Oc1ccc(C(=S)N2CCOCC2)cc1	12	-15%	-1%	-1%	2%
COc1ccc(-c2cc(C(=O)Nc3ccc(S(=O)(=O)Nc4onc(C)c4C)cc3)c3ccccc3n2)cc1OC	-3	-28%	0%	6%	-17%
COC(=O)c1sc(-c2ccc(Cl)cc2)cc1NC(=O)/C=C/C(=O)O	-49	-12%	-23%	5%	32µM*
O=C(CCCc1nc2ccccc2s1)NC1CCOC1=O (configuration not stated)	5	10%	-5%	0%	14%
O=C(NCCS(=O)(=O)N1CCN(c2ccccc2)CC1)C1CC(=O)N(c2ccccc2)C1 (configuration not stated)	-135*	-7%	0%	2%	0%
Cc1ccccc1NC(=O)CCn1cnc2onc(-c3ccc(F)cc3)c2c1=O	/	/	3%	3%	0%
COc1cc(C(=S)N2CCOCC2)ccc1OC(=O)c1cc(OC)c(OC)c(OC)c1	-5	?	0%	1%	?
Cc1ccc(-c2cc(-c3ccc(Cl)cc3)c(C#N)c(N)n2)o1	11	21µM*	-14%	-10%	?
CC[N+]1(CC(=O)c2ccc(Br)cc2)CCCCC1	/	/	-1%	/	/
C/C(=N\Nc1ccc(C(=O)O)cc1)c1ccc2c(c1)Nc1ccccc1S2	-4	30µM*	-19%	-6%	-14%
O=[N+]([O-])c1ccccc1/C=C1\C=Cc2ccccc21	/	/	-1%	/	/
COc1ccc(-c2nc(-c3ccccc3)ncc2S(C)(=O)=O)cc1	-10	27µM*	2%	-4%	?
O=C(/C=C/c1cc[n+](CC(=O)c2ccc3cccc4c3c2CC4)cc1)c1ccc2cccc3c2c1CC3	-9	19µM*	-14%	-10%	-2%
CCSC[C@H](NC(=O)[C@H](C)NC(=O)[C@@H](N)Cc1ccc(O)cc1)C(=O)N[C@@H](CC(=O)O)C(=O)N[C@H](C(=O)N[C@@H](C)C(=O)N[C@H](C(=O)N[C@@H](CSCC)C(=O)N[C@H](C(=O)N[C@H](C(=O)N[C@@H](Cc1cnc[nH]1)C(=O)N[C@@H](CCCNC(=N)N)C(=O)N[C@@H](CC(C)C)C(=O)N[C@@H](C)C(=O)NCC(=O)N[C@@H](CC(C)C)C(=O)N[C@@H](CC(C)C)C(=O)N[C@@H](CO)C(=O)N[C@@H](CCCNC(=N)N)C(=O)N[C@@H](CO)C(=O)NCC(=O)NCC(=O)N[C@H](C(=O)N[C@H](C(=O)N[C@@H](CCCCN)C(=O)N[C@@H](CC(N)=O)C(=O)N[C@@H](CC(N)=O)C(=O)N[C@@H](Cc1ccccc1)C(=O)N[C@H](C(=O)N1CCC[C@H]1C(=O)N[C@H](C(=O)N[C@@H](CC(N)=O)C(=O)N[C@H](C(=O)NCC(=O)N[C@@H](CO)C(=O)N[C@@H](CCCCN)C(=O)N[C@@H](C)C(=O)N[C@@H](Cc1ccccc1)C(N)=O)C(C)C)[C@@H](C)O)C(C)C)C(C)C)C(C)C)[C@@H](C)O)C(C)C)[C@@H](C)O)[C@@H](C)O	/	/	/	/	7%
Clc1ccc2nc[nH]c2c1	/	/	-12%	/	/
CCCCNC(=O)[C@@H]1CC=C[C@@H]2CCN(C3CCCCC3)C(=O)[C@@H]21	/	/	3%	/	/
COc1cc(Br)c(C(=O)c2nccc3cc(OC)c(OC)cc23)cc1OC	-29	6µM*	-5%	3%	-18%
Nc1nnc(CSCc2ccc(Cl)cc2Cl)s1	-17	19µM*	-3%	-23%	-27%
SMILES	TSHR antag	PLK1 PBD block	Vif-A3G inh	Vif-A3F inh	VDR inhibitor
Clc1ccccc1-c1nn2c(Cn3cnc4ccccc43)nnc2s1	1	24µM*	0%	4%	-23%
COC(=O)c1c(-c2ccc(S(C)(=O)=O)cc2)sc2ccc(OC)cc12	-7	21µM*	-5%	-5%	-12%
c1coc(CNc2ncnc3c2nc2n3CCCC2)c1	/	/	3%	/	/
Oc1ccc(Br)cc1C1C=C(c2ccc3c(c2)OCO3)NC(c2ccc(F)c(Br)c2)N1 (configuration not stated)	/	/	-14%	/	50µM*
CC(C(=O)NCc1ccccc1)n1ccc2cc(S(=O)(=O)N3CCCC3)ccc21 (configuration not stated)	/	/	-1%	-3%	-1%
O=C(O)c1cccc(-n2cccc2/C=C/[N+](=O)[O-])c1	0	6.7µM*	3%	-4%	?
COc1ccc(C(=S)NC2CCCCC2)cc1	-2	24µM*	-3%	-6%	89µM*
COCCNC(=O)C(c1ccc(C)o1)N(CCOC)C(=O)Cn1nnc2ccccc21 (configuration not stated)	3	27µM*	2%	-1%	-25%
O=C1C[C@H](c2ccc(-c3ccccc3)cc2)N1S(=O)(=O)c1ccccc1[N+](=O)[O-]	/	/	-1%	/	-11%
O=C(Nc1ccc2c(c1)OCCO2)c1ccccc1F	5	3µM*	-5%	-13%	-15%
CC1CC(=O)c2cc(-c3ccccc3)oc2C1 (configuration not stated)	/	4%	0%	-1%	/
CC(CCc1ccccc1)NC(=O)CN1CCc2ccccc2C1 (configuration not stated)	0	27µM*	-1%	-2%	-16%
COc1ccc(NC(=O)c2cc(CN3C(=O)c4ccccc4C3=O)ccc2OC)cn1	0	27µM*	?	2%	-12%
CCOc1ccc2[nH]c(=O)c(CN(Cc3cccs3)C(CC)c3nnnn3C(C)(C)CC)cc2c1 (configuration not stated)	-5	8.4µM*	-17%	5%	-15%

Source: PubChem
